Test results taken from PubChem BioAssay AID1159580 (chemical genetic matrix, 2015).
Among all 5,500 compounds or so, about 2,000 (36%) were called active. Not shown: some 18% with an inconclusive outcome. No stated cut-off is given here; in the data, active means normalized growth mostly below about 0.91 (no sharp cut-off); inconclusive means no clear call, values can overlap the other calls; inactive means mostly above about 0.92. This is one part of the list.

Test: chemical genetic growth profiling, strain panel (AID 1159580);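 further: tested at 20 µM; growth read once vehicle control cultures reached saturation at 30 °C; 1 = growth at the plate median or of vehicle wells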
Details: S. cerevisiae deletion strains, growth OD

Measured: normalized growth

CC(=O)O[C@@H]1CC2C(C)(C)[C@H](O)C=C[C@]2(C)C2CC[C@@]3(C)[C@H](c4ccoc4)OC(=O)C4OC43[C@@]21C (stereo not given in full)
inactive: locus YAL021C, strain ccr4, stronger effect = lower value 1.02 | locus YAL026C, strain drs2, stronger effect = lower value 1.03 | locus YAL030W, strain snc1, stronger effect = lower value 1.01 | locus YBL061C, strain skt5, stronger effect = lower value 1.02 | locus YBR009C, strain hhf1, stronger effect = lower value 1.02 | locus YBR023C, strain chs3, stronger effect = lower value 1.03 | locus YBR171W, strain sec66, stronger effect = lower value 1.01 | locus YBR231C, strain swc5, stronger effect = lower value 1.02 | locus YBR279W, strain paf1, stronger effect = lower value 1.02 | locus YCL011C, strain gbp2, stronger effect = lower value 1.02 | locus YCL016C, strain dcc1, stronger effect = lower value 1.02 | locus YCL061C, strain MRC1, stronger effect = lower value 1.01 | locus YCL069W, strain vba3, stronger effect = lower value 1.02 | locus YCR088W, strain abp1, stronger effect = lower value 1.02 | locus YDL005C, strain med2, stronger effect = lower value 1.01 | locus YDL040C, strain nat1, stronger effect = lower value 1.02 | locus YDR001C, strain nth1, stronger effect = lower value 1.01 | locus YDR069C, strain doa4, stronger effect = lower value 1.04 | locus YDR137W, strain rgp1, stronger effect = lower value 1.03 | locus YDR159W, strain sac3, stronger effect = lower value 1.03 | locus YDR195W, strain ref2 1.06 | locus YDR297W, strain sur2, stronger effect = lower value 1.01 | locus YDR334W, strain swr1, stronger effect = lower value 1.02 | locus YDR335W, strain msn5, stronger effect = lower value 1.02 | locus YDR392W, strain spt3, stronger effect = lower value 0.963 | locus YEL003W, strain gim4, stronger effect = lower value 1.02 | locus YEL037C, strain rad23, stronger effect = lower value 1.02 | locus YEL061C, strain CIN8 (second series), stronger effect = lower value 1.01 | locus YER015W, strain faa2, stronger effect = lower value 1.02 | locus YER016W, strain bim1, stronger effect = lower value 1.02 | locus YER111C, strain swi4, stronger effect = lower value 1.02 | locus YER155C, strain BEM2 (second series), stronger effect = lower value 1.03 | locus YFR010W, strain ubp6, stronger effect = lower value 1.03 | locus YGL167C, strain pmr1, stronger effect = lower value 1.02 | locus YGL173C, strain kem1, stronger effect = lower value 1.02 | locus YGL227W, strain vid30, stronger effect = lower value 1.02 | locus YGL240W, strain doc1, stronger effect = lower value 1.02 | locus YGL253W, strain hxk2, stronger effect = lower value 1.01 | locus YHR013C, strain ard1, stronger effect = lower value 1.04 | locus YHR027C, strain rpn1, stronger effect = lower value 1.02 | locus YHR030C, strain SLT2, stronger effect = lower value 0.999 | locus YHR079C, strain IRE1, stronger effect = lower value 0.99 | locus YHR142W, strain chs7, stronger effect = lower value 1.02 | locus YJL092W, strain hpr5, stronger effect = lower value 1.02 | locus YJL095W, strain BCK1 (second series), stronger effect = lower value 1.02 | locus YJL095W, strain BCK1, stronger effect = lower value 1 | locus YJL115W, strain asf1, stronger effect = lower value 1.02 | locus YJL129C, strain trk1, stronger effect = lower value 1.04 | locus YJL154C, strain vps35, stronger effect = lower value 1.01 | locus YJL164C, strain tpk1, stronger effect = lower value 0.998 | locus YJL166W, strain qcr8, stronger effect = lower value 1.01 | locus YJL187C, strain SWE1, stronger effect = lower value 1.01 | locus YJR066W, strain TOR1, stronger effect = lower value 0.963 | locus YKL160W, strain elf1, stronger effect = lower value 1.01 | locus YKR026C, strain gcn3, stronger effect = lower value 0.998 | locus YKR091W, strain srl3, stronger effect = lower value 1.02 | locus YLL001W, strain dnm1, stronger effect = lower value 1.01 | locus YLL026W, stronger effect = lower value 1.02 | locus YLL041C, strain sdh2, stronger effect = lower value 1.01 | locus YLR027C, strain aat2, stronger effect = lower value 1.01 | locus YLR113W, strain HOG1, stronger effect = lower value 0.95 | locus YLR221C, strain rsa3, stronger effect = lower value 1.01 | locus YLR258W, strain gsy2, stronger effect = lower value 1.02 | locus YLR262C, strain YPT6 (second series), stronger effect = lower value 1.02 | locus YLR320W, strain mms22, stronger effect = lower value 1.01 | locus YLR342W, strain FKS1, stronger effect = lower value 1.03 | locus YLR357W, strain rsc2, stronger effect = lower value 1.03 | locus YLR370C, strain arc18, stronger effect = lower value 1.02 | locus YLR384C, strain iki3, stronger effect = lower value 1.02 | locus YML120C, strain ndi1, stronger effect = lower value 1.02 | locus YMR058W, strain fet3, stronger effect = lower value 1.02 | locus YMR125W, strain sto1, stronger effect = lower value 1.03 | locus YMR129W, stronger effect = lower value 1.01 | locus YMR205C, strain PFK2, stronger effect = lower value 1.02 | locus YMR231W, strain pep5, stronger effect = lower value 1.02 | locus YNL071W, strain lat1, stronger effect = lower value 1.02 | locus YNL183C, strain NPR1, stronger effect = lower value 0.955 | locus YNL209W, strain ssb2, stronger effect = lower value 1.02 | locus YNL248C, strain rpa49, stronger effect = lower value 1.01 | locus YNL322C, strain KRE1 (second series), stronger effect = lower value 1.02 | locus YNR049C, strain mso1, stronger effect = lower value 1.02 | locus YOR001W, strain rrp6, stronger effect = lower value 1.01 | locus YOR070C, strain gyp1, stronger effect = lower value 1.02 | locus YOR080W, strain dia2, stronger effect = lower value 1.03 | locus YOR083W, strain WHI5, stronger effect = lower value 1 | locus YOR106W, strain vam3, stronger effect = lower value 1.01 | locus YOR231W, strain MKK1, stronger effect = lower value 0.945 | locus YOR265W, strain rbl2, stronger effect = lower value 1.02 | locus YOR270C, strain vph1, stronger effect = lower value 1.04 | locus YOR290C, strain snf2, stronger effect = lower value 0.982 | locus YPL051W, strain arl3, stronger effect = lower value 1 | locus YPL078C, strain atp4, stronger effect = lower value 1.01 | locus YPL106C, strain sse1, stronger effect = lower value 1.04 | locus YPL240C, strain hsp82, stronger effect = lower value 1.02 | locus YPL256C, strain CLN2, stronger effect = lower value 0.962
